What all share (assay type): functional
Assay [1] addresses Solute carrier family 2, facilitated glucose transporter member 1 (Homo sapiens) (UniProt P11166). As to the kind of experiment: ST_JUDE_LEISH: Cytotoxicity at 2uM final concentration against transgenic Leishmania Mexicana promastigotes LmGLUT1 that are glucose transport deficient and complemented with the human glucose transporter GLUT1. Activity is measured by DNA content using SYBR green in vitro.

The target of assay [2] is Hexose transporter 1 (Plasmodium falciparum) (UniProt O97467). The assay is described as follows: ST_JUDE_LEISH: Cytotoxicity at 2uM final concentration against transgenic Leishmania Mexicana promastigotes LmPfHT that are glucose transport deficient and complemented with the Plasmodium falciparum hexose transporter. Activity is measured by DNA content using SYBR green in vitro.

The target of assay [3] is Glucose transporter (Leishmania mexicana) (UniProt O61059). As to the kind of experiment: ST_JUDE_LEISH: Cytotoxicity at 2uM final concentration against transgenic Leishmania Mexicana promastigotes LmGT2 that are glucose transport deficient and complemented with the L. Mexicana glucose transporter 2. Activity is measured by DNA content using SYBR green in vitro.

The results in this text go back to ChEMBL document CHEMBL3433997, “St. Jude Leishmania screening dataset” (2016).

Sequence of Solute carrier family 2, facilitated glucose transporter member 1 (Homo sapiens) (P11166 whole entry): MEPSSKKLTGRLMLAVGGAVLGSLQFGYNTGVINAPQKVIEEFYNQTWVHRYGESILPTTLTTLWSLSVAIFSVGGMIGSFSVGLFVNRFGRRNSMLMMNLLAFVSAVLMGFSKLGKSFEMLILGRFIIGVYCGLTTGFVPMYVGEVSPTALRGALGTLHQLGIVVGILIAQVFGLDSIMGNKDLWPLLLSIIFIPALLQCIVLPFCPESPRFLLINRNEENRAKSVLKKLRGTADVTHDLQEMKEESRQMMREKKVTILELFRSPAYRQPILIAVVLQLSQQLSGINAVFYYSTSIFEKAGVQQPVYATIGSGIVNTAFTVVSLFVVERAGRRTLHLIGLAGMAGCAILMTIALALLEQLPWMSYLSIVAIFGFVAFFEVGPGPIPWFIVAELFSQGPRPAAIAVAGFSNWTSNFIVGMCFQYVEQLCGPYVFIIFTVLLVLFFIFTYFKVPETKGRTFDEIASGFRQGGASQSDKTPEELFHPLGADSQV

As a reminder, the inhibition is the change of the read-out against control, counted positive when it falls. Turning to `CN(C)CCN(Cc1ccccc1)c1ccc([N+](=O)[O-])cc1C(F)(F)F`, the inhibition in assay [1] is 7.95%; in assay [2] it was 7.06%; in assay [3], 8.1%.
On the same counts, the results for `O=C(/C=C/c1ccc(Cl)cc1)NCCCCCN1CCCN(C(=O)Nc2ccc(Cl)c(C(F)(F)F)c2)CC1` are 1.83%, 2.68% and 2.81%.
Turning to `COc1ccc(CNC(=N)Nc2nc(-c3ccc(OCCCn4ccnc4)cc3)cs2)cc1`, the inhibition turned out to be 10.6% in assay [1], 7.44% in assay [2] and 2.73% in assay [3].
In the same order, the values of `CCC(C)c1ccc(O)c(NC(=O)c2cncc(Br)c2)c1` (stereo unspecified) are -0.89%, 0.04% and -2.07%.
On the same counts, the results for `COc1cc(C(=O)NC2CC(C)(C)N(C)C(C)(C)C2)ccc1-c1nc2cc(Cl)c(Cl)cc2[nH]1` are -0.5%, 1.21% and 3.3%.
In the same order, the values of `CCc1c(CCNC/C=C/C=C/CNCCc2ccc(OC)c(OC)c2CC)ccc(OC)c1OC` are 3.5%, 0.39% and 1.71%.
For `CC(C)CC1c2[nH]c3ccccc3c2CCN1C(=O)CCc1ccccc1` (stereo unspecified), the inhibition in assay [1] is 5.53%; in assay [2], 5.28%; in assay [3], 4.41%.
For `Cn1ccnc1Sc1ncccc1[N+](=O)[O-]`, the figures for the inhibition in assay [1], in assay [2] and in assay [3] were -2.32%, 0.92% and 1.8%, respectively.
Regarding `Cc1nc(-c2cccc(Nc3nccc(NCC(O)c4ccccc4C)n3)c2)cs1` (stereo unspecified), the inhibition in assay [1] was 2.79%; in assay [2], 3.57%; in assay [3] it was 3.17%.
For `Cc1noc(C)c1-c1ccc2c(Nc3ccccc3C(C)(C)C)c(C(=O)NCc3ccc4c(c3)OCO4)cnc2c1`, the inhibition was -1.21% in assay [1], 2.69% in assay [2] and -0.92% in assay [3].
With `Cc1nc(N)nc(N)c1CCCOc1ccccc1Br`, the values for the inhibition in assay [1], in assay [2] and in assay [3] were 5.7%, 8.36% and 2.57%, respectively.
Regarding `Cc1cc(N2Cc3ccccc3C2)nc(Nc2cccc(C#N)c2)n1`, the inhibition in assay [1] was found to be 4.07%; in assay [2], 4.04%; in assay [3] it was 2.59%.
In the same order, the values of `COc1ccc(Cc2cnc(N)nc2N)cc1OCCCOc1ccccc1` are -0.49%, 0.92% and -0.52%.
For `O=[N+]([O-])c1ccc(C(O)P(=O)(c2ccccc2)c2ccccc2)cc1` (stereo unspecified), the inhibition in assay [1] is -0.33%; in assay [2], -0.85%; in assay [3], -0.11%.
On to `CCC1(CC)N=C(N)N=C(N)C1c1ccc(Cl)c(Cl)c1` (stereo unspecified), for which the inhibition in assay [1] was -0.44%; in assay [2], 0.07%; in assay [3] it was 0.44%.
As to `COc1ccc(CN2CCC(C(=O)Nc3cccc(-c4cccc(Cl)c4)c3)CC2)cc1O`, the inhibition stood at 5.45% in assay [1], 7.5% in assay [2] and 6.49% in assay [3].
Turning to `COc1ccc(CNc2ccnc3cc(OC)ccc23)cc1`, the inhibition was -1.06% in assay [1], 12.2% in assay [2] and 3.66% in assay [3].
For `COc1ccccc1CN1CCC(NC(=O)c2ccc(-c3cccc(C(F)(F)F)c3)s2)CC1`, the inhibition is 3.7% in assay [1], 4.38% in assay [2] and -4.28% in assay [3].
For the compound `S=c1nc(-c2ccccc2)n2ccsc2n1`, the figures for the inhibition in assay [1], in assay [2] and in assay [3] were 1.86%, 2% and 2.44%, respectively.
Turning to `COc1ccc(S(=O)(=O)N2CCC3(CC2)OCC(=O)NC3c2ccc(Cl)c(Cl)c2)cc1` (stereo unspecified), the inhibition in assay [1] was determined as 2.93%; in assay [2], 1.47%; in assay [3], 0.92%.
`Cc1[nH]c(C)c(-c2ccc(OCc3cccc(C(F)(F)F)c3)nc2)c(=O)c1Br`: the results for the inhibition in assay [1], in assay [2] and in assay [3] were 44.5%, 64.4% and 35%, respectively.
`CC(C)(C)c1ccc(S(=O)(=O)Nc2cc(Cl)ccc2Cn2ccc(N3CCNCC3)nc2=O)cc1`: the values for the inhibition in assay [1], in assay [2] and in assay [3] were -1.22%, -3.39% and -1.02%, respectively.
As to `CS(=O)(=O)Nc1cccc(-c2cnc3[nH]cc(-c4ccc(C(=O)O)c(F)c4)c3c2)c1`, the inhibition is -2.02% in assay [1], -1.06% in assay [2] and 1.09% in assay [3].
In the case of `O=S(=O)(NCCN1CCCC1)c1ccc(-c2ccc(CNC3Cc4ccccc4C3)cc2)cc1`, the inhibition in assay [1] is 2.13%; in assay [2] it was 0.85%; in assay [3] it was -2.78%.
On the same counts, the results for `O=C(N[C@H](CC1CCCCC1)C(=O)NC1CCCc2ccccc21)c1ccc(O)c(-c2cccc([N+](=O)[O-])c2)c1` (stereo partly specified) are 1.2%, 0.18% and 0.88%.
As to `COc1ccc2nccc([C@@H](O)CN3CCC(NCc4ccc5sc(=O)[nH]c5c4)CC3)c2c1`, the figures for the inhibition in assay [1], in assay [2] and in assay [3] were 1.84%, 5.11% and 1.2%, respectively.
On the same counts, the results for `COc1ccc(NC(=O)CCNc2cc(C)nc(NCCOc3ccccc3)n2)cc1` are 2.22%, 2.64% and 1.92%.
Turning to `CN1CCCN(c2ccnc3cc4c(cc23)N(C(=O)c2ccccc2Cl)CC4)CC1`, the inhibition is -0.76% in assay [1], 0.96% in assay [2] and -0.18% in assay [3].
On the same counts, the results for `CCOC(=O)C(NC(=O)Cc1ccccc1)C(C)C` (stereo unspecified) are -2.58%, -2.35% and -3.14%.
Turning to `N#Cc1ccc(-c2ccc(C(=O)NCCCCN3CCC(c4cc(Br)c5c(c4O)CCCC5)CC3)cc2)cc1`, the figures for the inhibition in assay [1], in assay [2] and in assay [3] were 0.25%, 0.94% and -0.42%, respectively.
In the same order, the values of `O=C(c1cc2c(s1)-c1cccc(Cl)c1SC2)N1CCN(c2ccncc2)CC1` are 4.7%, 3.88% and 4.35%.
Take `O=C(Cc1cc(F)cc(F)c1)NC1CCN(c2ccnc3cc(Cl)ccc23)C1` (stereo unspecified): the inhibition in assay [1] is 1.93%; in assay [2] it was 1.66%; in assay [3], 2.22%.
As to `Cc1cccc2nc(-c3ccc(-c4ccc(CN5CCCC(N)C5)cc4)cc3)[nH]c12` (stereo unspecified), the inhibition in assay [1] is 8.17%; in assay [2], 11%; in assay [3] it was 2.6%.
Take `COc1ccc(-c2ccc([N+](=O)[O-])cc2C(=O)NCC(C)Oc2ccc(C(F)(F)F)cc2)cc1` (stereo unspecified): the inhibition in assay [1] was -0.75%; in assay [2] it was -1.3%; in assay [3] it was -3.99%.
For `CC12CCC(C(=O)N(CC(O)Cn3c4ccc(Cl)cc4c4cc(Cl)ccc43)C1=O)C2(C)C` (stereo unspecified), the inhibition in assay [1] came out at 2.14%; in assay [2] it was 0.85%; in assay [3] it was 0.38%.
In the same order, the values of `COc1ccc(CN2CCN(CCCCNC(=O)c3ccc(NC(=O)c4ccc(Cl)cc4)cc3)CC2)c(OC)c1` are 6.23%, 4.9% and 6.03%.
`Fc1ccc2[nH]ccc(=NN=Cc3ccccc3Cl)c2c1`: the inhibition is -0.64% in assay [1], 0.73% in assay [2] and 1.87% in assay [3].
